FBPA coupling cs – qHTS Assay for Inhibitors of Fructose-1,6-bisphosphate Aldolase from Giardia Lamblia: Coupling assay counterscreen; coupling enzyme system counterscreen, AmpLite Red fluorescence; activity change, negative = inhibition, % at 58.2 µM, hits read low; hit rate 0.67% among 290,000; in the data active means activity change below about -30%
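Counterscreen of the coupled detection system alone, without aldolase: glyceraldehyde-3-phosphate coupling enzymes plus AmpLite Red readout. Compounds at 57.5 uM final, 10 min RT preincubation, 20 min RT reaction, fluorescence 525/598 nm.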
TSHR antag – Antagonists of the Thyroid Stimulating Hormone Receptor: HTS campaign. activity change, negative = inhibition, % at 11.5 µM. hit rate 0.2% among 330,000. TSHR-expressing cells, TSH-stimulated cAMP HTRF, 2 h; hits give low values. Thyrotropin receptor (Homo sapiens), P16473;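 active means activity change below a set negative limit, meaning inhibition stronger than a set level, cut at about -70% in these data; inconclusive means activity change between two set negative limits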
Target sequence (P16473 whole entry, looked up): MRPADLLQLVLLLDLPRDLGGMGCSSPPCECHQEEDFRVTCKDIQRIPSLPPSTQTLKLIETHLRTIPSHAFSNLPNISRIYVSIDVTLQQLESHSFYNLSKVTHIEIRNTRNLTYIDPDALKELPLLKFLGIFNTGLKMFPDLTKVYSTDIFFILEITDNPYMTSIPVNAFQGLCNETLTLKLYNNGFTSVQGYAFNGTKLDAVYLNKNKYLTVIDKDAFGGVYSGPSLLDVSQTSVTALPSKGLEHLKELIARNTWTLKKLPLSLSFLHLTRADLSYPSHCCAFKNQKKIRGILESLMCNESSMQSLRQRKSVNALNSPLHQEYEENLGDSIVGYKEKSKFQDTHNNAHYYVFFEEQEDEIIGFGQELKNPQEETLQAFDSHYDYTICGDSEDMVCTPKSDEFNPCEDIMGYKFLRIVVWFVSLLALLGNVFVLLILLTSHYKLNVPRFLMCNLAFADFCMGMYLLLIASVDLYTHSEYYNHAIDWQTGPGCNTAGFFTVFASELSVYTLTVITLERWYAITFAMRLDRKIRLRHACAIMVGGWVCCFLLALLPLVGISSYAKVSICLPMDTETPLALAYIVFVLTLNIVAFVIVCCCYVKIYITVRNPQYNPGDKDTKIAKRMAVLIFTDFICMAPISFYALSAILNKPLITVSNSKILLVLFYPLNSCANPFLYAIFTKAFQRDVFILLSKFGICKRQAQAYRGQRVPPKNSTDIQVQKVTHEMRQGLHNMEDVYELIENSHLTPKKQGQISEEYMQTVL
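Cell-based HTRF cAMP assay; TSHR cells + compound, TSH EC80 (4nM final), 2 h, 37 deg C. Lysis with anti-cAMP cryptate and cAMP-d2, 30 min RT, read 665/620 nm.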
Gal4-VP16 FLuc – VP16 counterscreen qHTS for inhibitors of ROR gamma transcriptional activity; Drosophila S2 Gal4-VP16 UAS-luciferase, luminescence, 20 h; Potency, µM (doses to about 53.6 µM), for inactives: top-dose activity, negative = inhibition, hits mostly inhibitors; hit rate 3.5% among 310,000;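 further: Gal4-VP16 expression switched on by copper sulfate through the metallothionein promoter; potency means the concentration at half of the fitted maximal effect; nearly all actives have a fitted effect of over 50% in size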
RORg inh – qHTS for inhibitors of ROR gamma transcriptional activity; Nuclear receptor ROR-gamma (Mus musculus), P51450; Drosophila S2 Gal4-RORgamma UAS-luciferase reporter, 20 h; Potency, µM (top dose mostly 53.6 µM), for the others: top-dose activity change, negative = inhibition, actives largely listed as inhibitors; hit rate 5.4% among 310,000; AID 2551, 2010; further: potency means the concentration at half of the fitted maximal effect; nearly all actives have a fitted effect of over 60% in size
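Luminescence from a UAS-regulated Photinus luciferase reporter in stably transfected Drosophila Schneider cells is measured; decreased signal marks ROR gamma inhibition. Fusion expression is induced by 700 uM copper sulfate for 20 hr.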
ELG1 DNA repair – qHTS screen for small molecules that inhibit ELG1-dependent DNA repair in human embryonic kidney (HEK293T) cells expressing luciferase-tagged ELG1. HEK293T ELG1-luciferase reporter, luminescence, 16 h; DNA damage induced by 5-fluorouridine. Potency, µM (highest dose often 46.1 µM), without a hit: at the highest dose activity change, negative = inhibition, most hits filed as inhibitors. hit rate 2.3% among 330,000; further: potency means the concentration at half of the fitted maximal effect; nearly all actives have a fitted effect of over 55% in size
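Quantitative HTS, concentration-response format. 2,000 cells/well co-treated with 5-fluorouridine and compound, 16 hr in 5% CO2 at 37 °C; ONE-Glo luminescence read after 30 min.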
* = called active by the depositor; ? = inconclusive; nt = not tested or not shown; [ ] = dose if it differs, or a comment. An excerpt weighted towards active compounds, which were near 8% of everything screened. Unless noted, the call rests on the fitted dose curve; in most records, active means well fitted curve in the direction sought with a large enough effect; inconclusive means small, poorly fitted or top-dose-only effect, or another doubt; inactive means no such curve, though single readings can be large; an effect the other way counts as inactive or inconclusive. On the % scale 0 is the no-effect control and ±100 the full control effect.

SMILES	FBPA coupling cs	TSHR antag	Gal4-VP16 FLuc	RORg inh	ELG1 DNA repair
O=C(Nc1nc2ccccc2[nH]1)c1ccc(F)c(S(=O)(=O)N2CCOCC2)c1	2	-8	?	14µM*	16%
CC(C)Cc1cc(C(C)(C)C)ccc1OC(=S)N(C)C	0	7	1%	13µM*	6%
Cc1cc(NC2CCCCC2)nc(-n2nc(C)cc2C)n1	nt	-27	nt	nt	nt
CN(C)/C=N/c1c(C#N)cnn1-c1ncnc2sc(-c3ccccc3)cc12	-2	-6	2%	18%	18µM*
O=S(=O)(NC(=S)NC1CCCCC1)c1cccs1	2	0	-84%	11µM*	10%
OCCNc1c2ccccc2nc2ccccc12	0	-1	?	-20%	21µM*
Cc1cc(C)nc(Nc2n[nH]c(-c3cccc4ccccc34)n2)n1	6	-11	?	11µM*	?
Cc1ccc(S(=O)(=O)N2CCN(c3cccc(C)c3)CC2)cc1	3	-14	-2%	9%	-2%
Cn1c(=O)c2c(SCc3cccnc3)nc(CC(C)(C)C)nc2n(C)c1=O	1	-31	-6%	?	?
Cc1nc2scc(C)n2c(=O)c1S(=O)(=O)Nc1ccc(N2CCOCC2)c(Cl)c1	0	-19	11µM*	-23%	3%
O=C(COC(=O)C12CC3CC(CC(C3)C1)C2)Nc1ccc([N+](=O)[O-])cc1Br	-4	5	18%	25%	?
Cc1ccc2c(c1)c(-c1csc(N)n1)c(C)n2C	-3	-9	7%	-16%	-6%
CC(=O)c1ccc2c3c(cccc13)CC2	1	1	-1%	13%	13%
Fc1ccc(F)c(NC(=S)NCCc2ccccc2)c1	1	-15	?	4.5µM*	-4%
C[C@H](C(=O)OCO/N=[N+](\[O-])N1CCCC1)c1cccc2ccccc12	-19	nt	-2%	16%	nt
COCCN(CC(=O)Nc1cccc(C)c1C)C(=O)c1oc2ccccc2c1C	nt	-16	nt	nt	?
COC(=O)c1[nH]c2cccc(OC)c2c1NC(=O)CCN1CCC(C)CC1	1	-16	-2%	-27%	-8%
C=CCN(c1ccccc1OC)S(=O)(=O)c1cccc(C(=O)NC2=NCCS2)c1	nt	-2	nt	nt	23µM*
COc1ccc(C(=O)NC2CCCc3c2cnn3-c2cccc(C)c2C)o1 (stereo unspecified)	nt	-15	?	?	0%
COc1ccccc1-c1cncnc1Nc1ccccc1	0	nt	5%	-22%	nt
CCSc1nnc(NC(=O)c2ccc3ccccc3n2)s1	-26	-11	0.71µM*	1µM*	?
Cc1cc(O)c(C)c(O)c1C(=O)O	-2	nt	5%	-18%	nt
COC(=O)[C@@]1(Cc2ccccc2)[C@H]2c3cc(C(=O)N4CCCC4)n(Cc4cccc5ccccc45)c3C[C@H]2CN1C(=O)c1ccccc1	1	nt	-5%	12%	nt
CCN(C(=O)C(C)N1C(=O)/C(=C/c2ccco2)SC1=S)C1CCS(=O)(=O)C1 (stereo unspecified)	-22	-7	-8%	-19%	0%
CC(NC(=O)CCCCCN1C(=O)c2ccccc2C1=O)c1ccc2c(c1)CCCC2 (stereo unspecified)	2	-32	3%	?	?
Cc1ccc(S(=O)(=O)N2CCC[C@H]2C(=O)OCC(=O)N2CCc3ccccc32)cc1	nt	-13	nt	nt	6%
COc1cccc(C(=O)Nc2ccccc2N2CCN(C(=O)c3ccccc3)CC2)c1	nt	-5	nt	nt	23µM*
Cc1c(C(=O)Nc2ccc(S(=O)(=O)Nc3ncccn3)cc2)oc2ccc(F)cc12	1	9	3%	22%	?

Screening results: PubChem, National Center for Advancing Translational Sciences (NCATS)
